Experimental data reported in the supplement of paper PMC6555819.

These sequences were tested on PPARg:RXRa IVT, anti-PPARg (NR concentration 270 nM, RXRa partner concentration 90 nM) (assay: PBM binding z-score (relative to random genomic background probes); higher = stronger binding; sequences stand for … in GC…GCGATTGACAGCGTAGAATGAAGG).
Outline: (§1)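 Ligand-free nuclear receptor dimers were applied to custom Agilent 4×180K protein-binding microarrays whose double-stranded probes carried direct-repeat seeds, single-nucleotide variants, half-site ablations and random human genomic background sequences in 34-nt variable regions. Incubation lasted 1 h. Binding z-scores were computed against the random background probes from regression-normalized fluorescence.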

| Sequence | PBM binding z-score |
| --- | --- |
| CCTTCCGGGTCACGAGGTTATAGCACGACGAGCG | 6.43 |
| TCTGCTAAGTCAACGATGGTCAGCTAATCTGCTA | -0.186 |
| TGAATGAGGTTATAAGATCAGAGAACGTTGCAAA | 1.71 |
| CCTGCTAGGTCAATGCTCAGCTAAAGCAGCTCGC | 3.35 |
| TCATATAGGTAATACAGGTGAAAGTCGGCATCTA | 3.48 |
| CCGACTGGGGCAAAGGTTACCCTACTCAGTACGA | 5.45 |
| AATACAGGGTCATCGTAGGCCAGAATACGCACAG | 4.2 |
| TCTCGGAGGACGCGAAAGGTCAGAGCTCGACATC | 0.996 |
| TCTGCTAGGGCAACGATGGTCAGCTAATCTGCTA | 1.59 |
| CCTTACGGGTCACTCCAGGTTATAGCTTCGGAGT | 3.56 |
| TCTAGCAGGCCAGAGTGTCACTCAAGAGGTACGG | 0.187 |
| CCTTACGGGTCACTGACAGGTTACAGCATTTGGA | 4.02 |
| ATATGTAGGTTAGCTGGGGTCAGTCAGACTAGGC | 6.31 |
| CCTACTGGGCCTAAAAGGTCATTGATGCCGATAA | 1.85 |
| CCTAGTTGGTCAAGGTTACACACGCTATAGGTAC | 2.24 |
| ATCGAAAGGTCGACGAGGTGAGTTTACACCGTTT | 2 |
| TCGCCTAGGTCATTGGGCCAGTATAGTACGCATC | 3.38 |
| CCTTACGGGTCAAGGTTAGAGCACGGGTGGTACG | 3.34 |
| TAGCCTAGGTCAATCAGGGGCCAGTATAGAAAGC | 2.75 |
| TCCTATAGGTAAAAGGTGAAAGTCGGTGTGGTAA | 3.95 |

| Sequence | PBM binding z-score |
| --- | --- |
| ATATGGAGGTTACATCCGGGTCATTCAGGCTATG | 3.63 |
| TATACAGGGTCAAATGCCAGAGTACGAATGTCGA | 4.6 |
| TGAATGAGGTTAAAAGATCAGGGAACGTTGCAAA | 2.17 |
| TCTATTGGTTGATTAGGGCAACCGAAACAGCGGA | 1.31 |
| CCTTACGGGTCATGGTTATAGCACGGGTGGTACG | 3.31 |
| CCTAGTTGGTCAGGAGTTCACACACCGGATATGA | 1.1 |
| AATACAGGGTCTCTAGGCCAGAGTAGGTACGAAT | 1.69 |
| ACTAGCAGGCCTAGGGTCACTCAAGATTAGTCCG | 0.917 |
| TCTATTAGTTGATTAGGGCCACCGAAACAGCGGA | 0.608 |
| ACTAGTTGGTCAGGTGAGGTCACACACAATTCGG | 3.37 |
| ATACCAAGGTGATCGTGAGGTAGTTGATACTAAC | 0.993 |
| CCTAGTTGGTCAAGGTCAAACACGCTATAGGTAC | 3.37 |
| TAGCCTAGGTCAGATCGGGCTAGTATACGCTATA | 1.07 |
| TAGCCTAGGTGATTCAGGGGCCAGTATAGAAAGC | 0.666 |
| TCATATAGGTAACTGCTAGGTGAAAGTCCGATCT | 3.78 |
| TCAGACAGGTTAAGGTAACTCAGGTACGCAGTCG | 0.69 |
| TCTCGGAGGACACGAAAGTCAGAGCTTTCCAGAG | 0.191 |
| AATCCAGGGTCACTAGGCCAGAGTAGGTACGAAT | 5.76 |
| CGAACGAGCGCATGAGTTGATAGCAAATGCCGAT | -0.827 |
| GTACAAAGGTGAATAGGTCGTTGATGAGTAGGCG | 4.14 |

These sequences were tested on PPARg DBDmut:RXRa IVT, anti-PPARg (DBD mutation: PPARg1 K132A/R137A, NR concentration 270 nM, RXRa partner concentration 90 nM) in the same assay as above.
Outline: as §1

| Sequence | PBM binding z-score |
| --- | --- |
| CCTTCCGGGTCACGAGGTTATAGCACGACGAGCG | 0.639 |
| TCTGCTAAGTCAACGATGGTCAGCTAATCTGCTA | -0.69 |
| TGAATGAGGTTATAAGATCAGAGAACGTTGCAAA | 0.635 |
| CCTGCTAGGTCAATGCTCAGCTAAAGCAGCTCGC | 0.0583 |
| TCATATAGGTAATACAGGTGAAAGTCGGCATCTA | 1.31 |
| CCGACTGGGGCAAAGGTTACCCTACTCAGTACGA | -0.494 |
| AATACAGGGTCATCGTAGGCCAGAATACGCACAG | 1.53 |
| TCTCGGAGGACGCGAAAGGTCAGAGCTCGACATC | 1.57 |
| TCTGCTAGGGCAACGATGGTCAGCTAATCTGCTA | -0.859 |
| CCTTACGGGTCACTCCAGGTTATAGCTTCGGAGT | 0.585 |
| TCTAGCAGGCCAGAGTGTCACTCAAGAGGTACGG | -0.515 |
| CCTTACGGGTCACTGACAGGTTACAGCATTTGGA | 0.114 |
| ATATGTAGGTTAGCTGGGGTCAGTCAGACTAGGC | 2.61 |
| CCTACTGGGCCTAAAAGGTCATTGATGCCGATAA | -0.634 |
| CCTAGTTGGTCAAGGTTACACACGCTATAGGTAC | 1.11 |
| ATCGAAAGGTCGACGAGGTGAGTTTACACCGTTT | 1.01 |
| TCGCCTAGGTCATTGGGCCAGTATAGTACGCATC | -0.283 |
| CCTTACGGGTCAAGGTTAGAGCACGGGTGGTACG | 0.826 |
| TAGCCTAGGTCAATCAGGGGCCAGTATAGAAAGC | -0.205 |
| TCCTATAGGTAAAAGGTGAAAGTCGGTGTGGTAA | 0.0451 |

| Sequence | PBM binding z-score |
| --- | --- |
| ATATGGAGGTTACATCCGGGTCATTCAGGCTATG | 1.46 |
| TATACAGGGTCAAATGCCAGAGTACGAATGTCGA | 3.56 |
| TGAATGAGGTTAAAAGATCAGGGAACGTTGCAAA | 0.743 |
| TCTATTGGTTGATTAGGGCAACCGAAACAGCGGA | 1.58 |
| CCTTACGGGTCATGGTTATAGCACGGGTGGTACG | 0.473 |
| CCTAGTTGGTCAGGAGTTCACACACCGGATATGA | 0.396 |
| AATACAGGGTCTCTAGGCCAGAGTAGGTACGAAT | -0.23 |
| ACTAGCAGGCCTAGGGTCACTCAAGATTAGTCCG | -0.943 |
| TCTATTAGTTGATTAGGGCCACCGAAACAGCGGA | 0.893 |
| ACTAGTTGGTCAGGTGAGGTCACACACAATTCGG | 0.914 |
| ATACCAAGGTGATCGTGAGGTAGTTGATACTAAC | 1.09 |
| CCTAGTTGGTCAAGGTCAAACACGCTATAGGTAC | 0.444 |
| TAGCCTAGGTCAGATCGGGCTAGTATACGCTATA | -0.407 |
| TAGCCTAGGTGATTCAGGGGCCAGTATAGAAAGC | -0.281 |
| TCATATAGGTAACTGCTAGGTGAAAGTCCGATCT | 1.12 |
| TCAGACAGGTTAAGGTAACTCAGGTACGCAGTCG | 0.624 |
| TCTCGGAGGACACGAAAGTCAGAGCTTTCCAGAG | -0.706 |
| AATCCAGGGTCACTAGGCCAGAGTAGGTACGAAT | 1.17 |
| CGAACGAGCGCATGAGTTGATAGCAAATGCCGAT | -0.939 |
| GTACAAAGGTGAATAGGTCGTTGATGAGTAGGCG | 1.72 |
